Experimental data published in PubChem BioAssay AID493175 (National Center for Advancing Translational Sciences (NCATS), 2011).
Inconclusive results are not listed. Activity calls are given as the source filed them. The call rests on the fitted dose curve; in most records, active means well fitted curve in the direction sought with a large enough effect; inconclusive means small, poorly fitted or top-dose-only effect, or another doubt; inactive means no such curve, though single readings can be large or run the other way.

molecular target: Luciferin 4-monooxygenase (Photinus pyralis) (UniProt P08659); test: miR-21 counterscreen using purified firefly luciferase; conditions: purified P. pyralis luciferase, luminescence; series mostly up to 57.5 µM; activity change, negative = inhibition: at the top concentration
Sequence (P08659 whole entry, looked up): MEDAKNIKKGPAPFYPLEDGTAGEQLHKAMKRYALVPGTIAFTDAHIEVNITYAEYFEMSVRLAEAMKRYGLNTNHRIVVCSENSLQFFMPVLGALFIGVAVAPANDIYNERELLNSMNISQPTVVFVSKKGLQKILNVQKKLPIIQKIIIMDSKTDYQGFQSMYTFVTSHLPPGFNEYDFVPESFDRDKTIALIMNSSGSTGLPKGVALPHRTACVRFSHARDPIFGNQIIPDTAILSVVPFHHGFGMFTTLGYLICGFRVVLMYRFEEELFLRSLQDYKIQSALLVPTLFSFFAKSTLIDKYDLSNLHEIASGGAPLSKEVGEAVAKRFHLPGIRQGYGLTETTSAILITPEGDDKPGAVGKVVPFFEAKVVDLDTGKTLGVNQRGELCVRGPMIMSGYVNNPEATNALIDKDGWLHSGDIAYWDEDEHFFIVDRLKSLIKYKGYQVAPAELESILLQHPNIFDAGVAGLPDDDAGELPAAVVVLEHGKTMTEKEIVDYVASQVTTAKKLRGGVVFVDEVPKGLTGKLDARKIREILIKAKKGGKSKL
Description: MLPCN Grant: 1 R21 NS059478-01 Assay Provider: Qihong Huang, The Wistar Institute NCGC Assay Overview: MicroRNAs (miRNAs) are endogenously encoded small (~20-25 nucleotides), nonprotein-coding RNAs that are involved in post-transcriptional repression of target messenger RNAs (mRNAs) (Le and Hannon, 2004). Estimated to be involved in the regulation of 30% of all protein-coding mRNAs (Filipowicz et al., 2008), miRNAs play a significant role in many biological processes including cellular differentiation and tissue development (Ghildiyal and Zamore, 2009). […] Compounds active in the miR-21 FLuc assay were clustered using Leadscope and active chemical series were prioritized based on chemical properties, potential for medicinal chemistry optimization, and SAR. Within each chemical series, representative compounds were re-acquired to test for activity in a secondary assay based on the quality of their CRC, efficacy, and potency. This secondary assay to determine if compounds active in the miR-21 FLuc assay were just luciferase inhibitors. Compounds found active in both the miR-21 FLuc and purified FLuc assays are considered as false positives. Keywords: NIH Roadmap, MLPCN, MLSMR, qHTS, miR-21, firefly luciferase, FLuc, miRNA.
NCGC Assay Protocol Summary: Reagents: 50mM Tris acetate, pH 7.5; 10mM Mg acetate; 10uM D-luciferin (Sigma #L9504); 10uM ATP; 0.01% Tween-20; 0.05% BSA; 10nM P. pyralis luciferase (Sigma #L9506) Control compounds used were two known firefly luciferase inhibitors (compounds (2) and (5) in Auld et al., 2010), and DMSO. Assay Summary: Three microliters containing firefly luciferase substrates in buffer (final concentrations: 50mM Tris acetate, pH 7.5, 10mM Mg acetate, 0.01% Tween-20, 0.05% BSA, 10uM D-luciferin, and 10uM ATP) are dispensed into each well of a Greiner white, solid-bottom 1536-well format plate using a flying reagent dispenser (FRD). These assay plates were then treated with 23nL of compound or DMSO using a Kalypsys pin tool, which allows for delivery of a 6-point interplate titration of each compound to the assay plate (quantitative HTS), with a final compound concentrations ranging from approximately 60 µM to 7pM. One microliter of firefly luciferase in […] Tris-acetate buffer was then delivered by FRD to each well for a final enzyme concentration of 10nM. Luciferase activity was then measured using a ViewLux CCD imager (PerkinElmer), with an average exposure time of 2-30 seconds (2X binning, medium/high gain).

Row | SMILES | activity change, negative = inhibition
1 | Cc1ccc(-c2nc(NCc3ccco3)n(S(C)(=O)=O)n2)cc1 | 0.606% (inactive)
2 | Fc1cccc(Cl)c1CSc1nnc2ccccn12 | -17.8% (inactive)
3 | COc1ccc(-c2nnc(SCC(=O)Nc3cccc(F)c3)s2)cc1 | -12.9% (inactive)
4 | COc1cc(-c2nc3cnccn3c2Nc2ccc(C(C)C)cc2)ccc1O | -1.34% (inactive)
5 | CN(C(=O)CSc1nnc(-c2ccccc2F)o1)C1CCCCC1 | -17.4% (inactive)
6 | C[C@]12CC[C@H]3C(=CCc4cc(O)ccc43)[C@@H]1CCC2=O | -18.3% (inactive)
7 | CCS(=O)(=O)n1nc(-c2ccccc2)nc1NCc1ccco1 | -1.7% (inactive)
8 | COc1ccccc1C(=O)n1nc(-c2ccco2)nc1NCc1ccc(Cl)cc1 | 0.108% (inactive)
9 | CC(C)C(=O)Nc1nc2c(s1)CC(C(C)(C)C)CC2 (centres undefined) | -17.6% (inactive)
10 | COc1cccc(C(=O)Nc2ccc3nc(N4CCN(c5ncccn5)CC4)cc(C)c3c2)c1OC | -18.1% (inactive)
11 | Nc1c(-c2nc(-c3cccs3)no2)nnn1-c1cccc(F)c1 | -11.2% (inactive)
12 | Cc1nnc(SCc2nc(N)nc(Nc3ccccc3)n2)s1 | -25.9% (inactive)
13 | Cc1cccc(-n2nnc(-c3nc(-c4cccs4)no3)c2N)c1C | 2.43% (inactive)
14 | COc1ccc(OCC(=O)Nc2cc(-c3nc4ccccc4s3)ccc2C)cc1 | -18.9% (inactive)
15 | Cc1ccc(-c2nsc(SCC(=O)Nc3ccc4c(c3)OCO4)n2)cc1 | -19.4% (inactive)
16 | O=C(Nc1ccc(-c2nc3ccccc3[nH]2)cc1)c1ccc2c(c1)OCO2 | -15.9% (inactive)
17 | Cc1ccc(C(=O)Nc2ccc3c(c2)N(C)C(=O)c2ccccc2S3)cc1 | -1.26% (inactive)
18 | O=S(=O)(c1ccc(F)cc1)n1ccc(-c2cnc(-c3ccccc3)s2)n1 | -19.1% (inactive)
19 | COc1ccc(CNc2n[nH]c(-c3ccco3)n2)cc1OC | -7.47% (inactive)
20 | O=C(Nc1nnc(S(=O)(=O)N2CCCC2)s1)c1ccc(F)cc1 | -3.57% (inactive)

Row | SMILES | activity change, negative = inhibition
21 | Cc1cc(C)cc(NC(=O)CSc2nnc(CNC(=O)c3ccco3)o2)c1 | 3.89% (inactive)
22 | Cc1ccc2c(C)c(C(=O)N(C)C(C)c3ccncn3)oc2c1C (centres undefined) | 2.25% (inactive)
23 | O=C(CSc1nnc(-c2ccc(C(F)(F)F)cn2)o1)Nc1cccc(Cl)c1 | -0.604% (inactive)
24 | COc1nc(Nc2cccc(C(F)(F)F)c2)nc(OC)n1 | -6.49% (inactive)
25 | Cc1ccc(CNc2nc3nc(C)c(Cl)c(C)n3n2)cc1 | -5.45% (inactive)
26 | O=C(CSc1nnc(-c2ccccn2)o1)Nc1cccc(Cl)c1 | -13.8% (inactive)
27 | COCC(=O)Nc1c(C(=O)Nc2ccc3c(c2)OCCO3)oc2ccccc12 | -14.9% (inactive)
28 | CC(C)COc1ccc(C(=O)Nc2cc(-c3ccccc3)no2)cc1 | -23.7% (inactive)
29 | CCc1nonc1NC(=O)c1oc2ccccc2c1C | -6.73% (inactive)
30 | NC(=O)c1ccccc1NC(=O)c1ccc(-c2ccc(Br)cc2)o1 | 0.577% (inactive)
31 | COc1ccc(-c2csc(NC(=O)COC(=O)c3ccc(Br)o3)n2)cc1 | 0.739% (inactive)
32 | O=C(CSc1nnc(-c2ccncc2)o1)Nc1nncs1 | -0.438% (inactive)
33 | Nc1c(-c2nc(-c3ccccc3Cl)no2)nnn1-c1ccccc1F | -14.3% (inactive)
34 | Cc1cccc(N2CCN(c3ncnc4onc(C)c34)CC2C)c1 (centres undefined) | -2.15% (inactive)
35 | COc1ccccc1Nc1nn2c(=O)c3ccc(C(=O)NCCc4ccccc4)cc3nc2s1 | -1.8% (inactive)
36 | Cc1ccc(SCC(=O)Nc2ccc3oc(-c4ccc(F)cc4)nc3c2)cc1 | -1.61% (inactive)
37 | COCc1cc(C)nc2sc(C(=O)OC(C)C)c(N)c12 | -1.1% [at 2.3 µM] (inactive)
38 | COc1ccc(-n2nnc(-c3nc(-c4cccs4)no3)c2N)cc1OC | -9.69% (inactive)
39 | COc1ccc(OCC(=O)Nc2ccc(-c3nc4cc(C)c(C)cc4o3)cc2)cc1 | -0.217% (inactive)
